HT1080NT lethal: qHTS for induction of synthetic lethality in tumor cells producing 2HG: qHTS for the HT-1080-NT fibrosarcoma cell line | HT-1080-NT fibrosarcoma viability, CellTiter-Glo ATP luminescence, 48 h | Potency, µM (doses to about 46.1 µM), for the others: at the highest dose activity, negative = less viability, hits mostly cytotoxic | actives 1.6% (n = 360,000) | AID 686970, 2013;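 also: NT is the 2HG producing partner of a matched IDH1 knockdown line; potency is read from the fitted curve at half-maximal effect; 0% = DMSO-treated cells and -100% = media-only wells without cells; nearly all actives have a fitted effect of over 55% in size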
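Toxicity toward the 2HG-producing NT line was scored as %Activity, normalised to DMSO and no-cell wells, from CellTiter-Glo luminescence after 48 hours' treatment.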
IL1B secr inh: qHTS for Inhibitors of Inflammasome Signaling: IL-1-beta AlphaLISA Primary Screen. actives 4.7% (n = 360,000). activity change, % at 57.5 µM. THP-1 LPS/ATP IL-1B secretion, AlphaLISA, 16 h; active compounds read low. AID 743279, 2014; in the data active = activity change below about -50%; inconclusive = mostly about -30% to -49%
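THP-1 cells pretreated 1 hr with compounds (up to 57.5 uM final), then stimulated with LPS (250 ng/mL final) plus ATP (1.25 mM final); secreted IL-1B measured by AlphaLISA after 16 hr, decreased signal indicating inhibition.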
DT40 TDP1 no CPT: qHTS for Inhibitors of human tyrosyl-DNA phosphodiesterase 1 (TDP1): qHTS in cells in absence of CPT | AID 686978, 2013 | DT40 Tdp1-/- hTDP1 cells, no CPT, ATP luminescence, 48 h | actives 15% (n = 420,000) | Potency, µM (titrated, usually from 46.2 µM), for inactives: at the top dose activity change, negative = growth inhibition, actives largely listed as inhibitors; also: potency is read from the fitted curve at half-maximal effect; nearly all actives have a fitted effect of over 55% in size
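No-CPT arm: Tdp1-/-;hTDP1 DT40 cells (400/well) plus compounds, incubated ≥48 hr at 37 °C. Readout CellTiter-Glo luminescence.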
DT40 TDP1 CPT: qHTS for Inhibitors of human tyrosyl-DNA phosphodiesterase 1 (TDP1): qHTS in cells in presence of CPT | chicken DT40 Tdp1-/-;hTDP1 cells + 20 nM CPT, ATP luminescence, 48 h | AID 686979, 2013 | actives 12% (n = 420,000) | Potency, µM (titrated, usually from 46.2 µM), for inactives: at the top dose activity change, negative = growth inhibition, actives largely listed as inhibitors; also: potency is read from the fitted curve at half-maximal effect; nearly all actives have a fitted effect of over 55% in size
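Cell growth measured by CellTiter-Glo luminescence after a minimum 48 h, 37 C compound exposure with 20 nM CPT in Tdp1-knockout DT40 cells stably expressing hTDP1, seeded 400/well; qHTS titration format.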
HT1080 IDH1KD tx: qHTS for induction of synthetic lethality in tumor cells producing 2HG: qHTS for the HT-1080-IDH1KD cell line | HT-1080 IDH1 knockdown viability, ATP luminescence, 48 h | Potency, µM (top dose mostly 46.1 µM), for inactives: at the highest dose activity, negative = toxicity, usual class: cytotoxic | actives 2% (n = 360,000);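 also: potency is read from the fitted curve at half-maximal effect; 0% = DMSO wells and -100% = cell-free medium wells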
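After a 2 h attachment period, IDH1KD HT-1080 cells took pin-transferred compound for 48 h at 37 °C; ATP-based luminescence after 10 min room-temperature reagent incubation reported viability.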
* = called active by the depositor; i = inactive; u = inconclusive; x = not tested or not shown; [ ] = remark or other dose. Shown are actives, neighbours in structure and some others; about 19% of the full set was active somewhere. Unless noted, calls follow the shape of the dose curve; as a rule, active = well fitted curve in the direction sought with a large enough effect; inconclusive = small, poorly fitted or top-dose-only effect, or another doubt; inactive = no such curve, though single readings can be large; an effect the other way counts as inactive or inconclusive. Unless noted, % is scaled to controls: 0 for no effect and ±100 for the full control effect.

SMILES | HT1080NT lethal | IL1B secr inh | DT40 TDP1 no CPT | DT40 TDP1 CPT | HT1080 IDH1KD tx
CCOC(=O)N1CCN(C(=O)C(NC(=O)c2ccc(CC)cc2)C(C)C)CC1 (stereo unspecified) | -6.1% | -18.9 | 5.8µM* | 8.2µM* | 10.7%
CC(=O)Nc1ccccc1/C=C/c1ccc2c(C)cc(C)c(O)c2n1 | 19.0% | 1.2 | 16.4µM* | u | 19.3%
COc1ccc(-n2c(SCC(=O)NCC3CCCO3)nc3n[nH]c(C)c3c2=N)cc1 (stereo unspecified) | -6.6% | -56.4* | 18.4µM* | u | -3.6%
O[C@H]1CN(CC2CCCCC2)[C@@H](c2ccccc2)C[C@@H]1n1cc(C2CC2)nn1 | -12.9% | 16.3 | u | -21.7% | -9.2%
O=C(Nc1cccnc1)c1cccc(-c2cc3ccccc3oc2=O)c1 | 10.7% | 20.2 | -7.3% | 34.3% | 11.3%
CCN(c1ccc(NC(=O)COC(=O)c2ccc(S(=O)(=O)N3CCCC3)cc2)cc1)C(C)C | 5.1% | -0.2 | -2.4% | -7.2% | 2.3%
Cc1cc(C)n(C2CC(=O)N(c3ccc(C)c(Cl)c3)C2=O)n1 (stereo unspecified) | -9.7% | 11.5 | -0.7% | 0.0% | -0.5%
CCN(Cc1ccccc1)C(=O)COC(=O)c1cc(S(=O)(=O)Nc2ccccc2OC)ccc1O | -7.1% | 10.3 | u | -27.0% | 3.6%
c1ccc2c(N3CCOCC3)nc(-c3ccncc3)nc2c1 | -27.6% | u | 14.6µM* | u | -7.4%[9.24 µM]
Cc1c(C(=O)N2CCOCC2)sc(NC(=O)c2ccccc2F)c1C#N | -14.2% | 4.9 | -11.2% | -5.9% | 12.4%
Cc1ccc(C)c(N2C(=O)CC(Cc3ccccc3)C2=O)c1 (stereo unspecified) | 0.6% | 27.8 | -3.9% | -0.8% | -0.5%
Cc1cc(C)cc(C(O)c2ncc(-c3ccc(C(F)(F)F)cc3)[nH]2)c1 (stereo unspecified) | u | 106.7 | 16.4µM* | u | u
O=C(OCC(=O)N1CCN(c2ccccc2)CC1)c1ccccc1[N+](=O)[O-] | 1.5% | -9.0 | -17.8% | -23.7% | 5.7%
CCOc1ccc(CN2CCc3nc(N4CCN(c5ccccn5)CC4)ncc3C2)cc1OC | x | x | 23.1µM* | 23.1µM* | x
CCOCCCNC1=C(Cl)C(=O)c2ccccc2C1=O | 12.5% | 33.0 | 6.51µM* | 5.8µM* | -6.2%
COc1ccc(/C=C/c2nc3ccccc3n2Cc2ccc(OC)c(OC)c2)cc1 | -26.9% | -53.6* | u | u | -16.7%
CCOc1ccc(-c2c(C(=O)N/N=C/c3cccc(Br)c3)nnn2-c2nonc2N)cc1 | -28.7% | 40.9 | u | u | u
COCC(=O)N1CCC2(CCCN(C(=O)Nc3ccc(OC)cc3)C2)CC1 | x | x | -3.5% | 2.0% | x
CCOc1ccc(CCNC(=O)CCc2cn(Cc3ccc(F)cc3)c3ccccc23)cc1 | x | x | 20.6µM* | u | x
Cc1ccc(OCCCSc2nc(-c3ccc(C(C)(C)C)cc3)nc3cc(=O)[nH]n23)cc1C | x | x | 25.9µM* | u | x
COc1ccccc1NC(=O)COc1ccccc1 | 2.1% | -10.5 | -20.7% | -25.3% | -5.3%
O=C(Nc1nncs1)c1ccc2c(c1)OCO2 | 16.5% | -14.0 | -16.3% | -11.7% | 11.9%
COc1ccc(CN(C)C(C)C(=O)Nc2ccc([N+](=O)[O-])cc2Cl)cc1OC (stereo unspecified) | -11.5% | 5.1 | 9.2µM* | 25.9µM* | -14.0%
COc1ccc(Cl)cc1NC(=O)C1CCCN(c2ncnc3onc(C)c23)C1 (stereo unspecified) | x | x | 23.1µM* | 18.4µM* | x
COc1ccc(-c2cc(C(F)(F)F)n3nc(C(=O)NCCCn4ccnc4)cc3n2)cc1 | -2.4% | -59.3* | u | -29.7% | -0.5%
COc1ccc(-c2noc(CSc3nc4ccccc4c(=O)n3-c3ccccc3)n2)cc1OC | -6.5% | -20.5 | u | u | -8.3%

Compound activity as filed in PubChem BioAssay.
